Assay [1] is described as follows: compound effects on lung adenocarcinoma cell viability – A549, calcein-AM fluorescence, 48 h, basal, profiling panel (AID 1162). Also: test concentration not given here. As to conditions: higher = more signal.
Assay [2] can be described thus: compound effects on differentiated 3T3-L1 adipocyte viability – cell-based, 3T3-L1 adipocytes, calcein-AM fluorescence, 48 h, basal, profiling panel (AID 1163). Also: test concentration not given here. As to conditions: 3T3-L1 adipocytes viability, higher = more signal.
The nature of assay [3]: compound effects on hepatocellular carcinoma cell viability – HepG2, calcein-AM fluorescence, 48 h, basal, profiling panel (AID 1164). Also: test concentration not given here. To be noted: higher = more signal.
Assay [4] is described as follows: compound effects on multiple myeloma cell viability – MM1S, calcein-AM fluorescence, 48 h, basal, profiling panel (AID 1165). Also: test concentration not given here. As to conditions: higher = more signal.
Assay [5] is described as follows: calcein-AM signal in unstimulated myeloma cells – cell-based, calcein-AM fluorescence, 48 h, PK04 Diversity Set, profiling panel (AID 1166).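 Also: cells grown under basal conditions without added stimulus; test concentration not given here.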 As to conditions: RPMI8226 myeloma viability, higher = more signal.
A short description of assay [6]: JC-1 mitochondrial signal, unstimulated HepG2 cells – cell-based, JC-1 fluorescence, 24 h, 100 nL compound, profiling panel (AID 1167). Also: test concentration not given here. To be noted: HepG2 mitochondrial potential, higher = more signal.
Assay [7] is described as follows: JC-1 mitochondrial signal, unstimulated adipocytes – cell-based, JC-1 fluorescence, 3T3-L1 adipocytes, 24 h, 100 nL compound, profiling panel (AID 1168). Also: test concentration not given here. As to conditions: JC-1 mitochondrial fluorescence, higher = more signal, called active from +8 up or from −8 down.
The nature of assay [8]: JC-1 mitochondrial signal, unstimulated myeloma cells – cell-based, JC-1 fluorescence, RPMI8226, 24 h, 100 nL compound, profiling panel (AID 1169). Also: test concentration not given here. As to conditions: JC-1 mitochondrial potential fluorescence, higher = more signal.
Assay [9] is described as follows: JC-1 mitochondrial signal, unstimulated MM1S myeloma – cell-based, JC-1 fluorescence, 24 h, 100 nL compound, profiling panel (AID 1170). Also: test concentration not given here. As to conditions: MM1S mitochondrial potential, higher = more signal.
Assay [10] is described as follows: resazurin metabolic signal in A549 cells – cell-based, resazurin fluorescence, 24 h, PK04 Diversity Set, profiling panel (AID 1171). Also: test concentration not given here. To be noted: A549 viability, higher = more signal, called active from +8 up or from −8 down.
The nature of assay [11]: resazurin metabolic signal in HepG2 cells – cell-based, resazurin fluorescence, 24 h, PK04 Diversity Set, profiling panel (AID 1172). Also: test concentration not given here. As to conditions: HepG2 viability, higher = more signal. (The colour change of resazurin is a common sign of viable cells or microbes.)
The nature of assay [12]: budding yeast growth changes without added modifier – OD600, strain BY4716, 24 h, basal condition, primary screen (AID 1173). As to conditions: S. cerevisiae BY4716 growth, OD600, 24 h; higher = more signal, called active from +8 up or from −8 down.
Assay [13] is described as follows: viability profiling in MM1S myeloma cells – cell-based, resazurin fluorescence, basal, 24 h, PK04 Diversity Set, profiling panel (AID 1174). Also: test concentration not given here. To be noted: higher = more signal, called active from +8 up or from −8 down.
For assay [14], the target named is Dihydroorotate dehydrogenase (quinone), mitochondrial (Plasmodium falciparum (isolate 3D7)) (UniProt Q08210). Put plainly: inhibition of P. falciparum DHODH – biochemical, C-terminal His tag, absorbance 600 nm, primary screen (AID 1175).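 Also: recombinant parasite enzyme with a five histidine tag at its C terminus; test concentration not given here.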 As to conditions: PfDHODH enzyme, DCIP absorbance 600 nm; higher = more signal, called active from +8 up or from −8 down.
Assay [15] in a line: inhibition of PAO1 biofilm formation – strain PAO1, LB-PBS medium, absorbance 600 nm, primary screen (AID 1176). Also: test concentration not given here. As to conditions: P. aeruginosa PAO1 growth/biofilm, A600, 12 h; higher = more signal.
The nature of assay [16]: growth modulation of vineyard yeast isolate – strain RM11-1a, OD600, basal, 24 h, primary screen (AID 1177).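 Also: cultures grown under basal conditions with no added stressor; test concentration not given here.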 As to conditions: S. cerevisiae RM11-1a growth, OD600, 24 h; higher = more signal, called active from +8 up or from −8 down.
The nature of assay [17]: growth of efflux-deficient E. coli DRC39 – strain DRC39, OD650, 24 h, E. coli filamentation inducers, primary screen (AID 1178).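 Also: growth measured as culture turbidity by optical density at 650 nm; test concentration not given here.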 As to conditions: E. coli DRC39 acrAB, higher = more signal, called active from +8 up or from −8 down.
Assay [18] in a line: growth of efflux-deficient E. coli DRC39 – strain DRC39, OD650, 48 h, E. coli filamentation inducers, primary screen (AID 1179).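 Also: screen aims at cell division blockers that make cells filament.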 To be noted: E. coli DRC39 delta-acrAB growth, higher = more signal, called active from +8 up or from −8 down.
Assay [19] in a line: viability profiling in RPMI8226 myeloma cells – cell-based, resazurin fluorescence, basal, 24 h, PK04 Diversity Set, profiling panel (AID 1180).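 Also: RPMI8826 multiple myeloma cell line at 5000 cells per well; test concentration not given here.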 To be noted: higher = more signal.
For assay [20], the target named is E3 ubiquitin-protein ligase XIAP (Homo sapiens) (UniProt P98170). Put plainly: small molecules binding XIAP protein – biophysical, small-molecule microarray, fluorescence 635 nm, primary screen (AID 1181).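 Also: score merges 667 nm emission and signal to noise over triplicate slides.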 To be noted: higher = more signal.

The structures appear in SMILES notation. Calls of active or inactive are those of the source. Unless noted, no rule for the calls is given here.

E3 ubiquitin-protein ligase XIAP (Homo sapiens), sequence (P98170 whole entry, looked up): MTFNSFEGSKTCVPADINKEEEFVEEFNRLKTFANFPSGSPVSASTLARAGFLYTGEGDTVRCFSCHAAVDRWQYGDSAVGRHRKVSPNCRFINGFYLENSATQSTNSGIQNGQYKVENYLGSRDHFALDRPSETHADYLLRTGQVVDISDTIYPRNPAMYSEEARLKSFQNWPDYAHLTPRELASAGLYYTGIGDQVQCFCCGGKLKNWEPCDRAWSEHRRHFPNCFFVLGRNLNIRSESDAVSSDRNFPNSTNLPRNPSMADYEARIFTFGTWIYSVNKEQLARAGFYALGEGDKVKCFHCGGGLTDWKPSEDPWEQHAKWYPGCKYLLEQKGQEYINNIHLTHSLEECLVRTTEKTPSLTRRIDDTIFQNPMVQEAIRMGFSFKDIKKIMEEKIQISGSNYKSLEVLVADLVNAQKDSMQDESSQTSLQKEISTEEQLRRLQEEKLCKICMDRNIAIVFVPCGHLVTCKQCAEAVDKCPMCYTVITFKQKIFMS
Dihydroorotate dehydrogenase (quinone), mitochondrial (Plasmodium falciparum (isolate 3D7)), sequence (Q08210 whole entry, looked up): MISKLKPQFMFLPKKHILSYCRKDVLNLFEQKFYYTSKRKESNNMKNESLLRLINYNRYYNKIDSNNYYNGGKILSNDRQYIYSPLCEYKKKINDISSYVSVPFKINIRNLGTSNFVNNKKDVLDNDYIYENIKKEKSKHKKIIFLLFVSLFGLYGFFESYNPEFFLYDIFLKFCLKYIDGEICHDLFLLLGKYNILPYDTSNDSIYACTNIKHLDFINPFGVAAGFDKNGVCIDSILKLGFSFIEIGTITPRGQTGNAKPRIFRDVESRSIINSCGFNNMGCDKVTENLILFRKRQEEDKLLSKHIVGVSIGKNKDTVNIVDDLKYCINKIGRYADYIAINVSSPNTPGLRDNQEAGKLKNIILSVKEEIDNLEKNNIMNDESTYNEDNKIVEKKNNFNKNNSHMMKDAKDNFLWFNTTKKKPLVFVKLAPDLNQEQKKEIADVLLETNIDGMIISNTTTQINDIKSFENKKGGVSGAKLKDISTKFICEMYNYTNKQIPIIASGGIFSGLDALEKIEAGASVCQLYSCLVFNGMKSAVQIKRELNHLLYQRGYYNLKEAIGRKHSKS

As to `O=C1N(CCS(=O)(=O)c2ccccc2)c2ccccc2[C@@H]2OC(c3ccc(OCCCO)cc3)=N[C@]12CCS(=O)(=O)c1ccccc1`, the z-score is 0.762 in assay [1]; 0.675 in [2]; -0.136 in assay [3]; -1.68 in [4]; -0.104 in [5]; -1.04 in assay [6]. The z-score was 1.48 (inactive) in [7]; -0.845 in assay [8]; -0.774 in [9]; 0.967 (inactive) in assay [10]; 0.546 in [11]; 1.24 (inactive) in [12]. Further, the z-score in [13] is -0.0861 (inactive); in assay [15], 1.73 (inactive); in assay [16], 1.8 (inactive); in assay [17] it was 0.481 (inactive); in [18], -0.468 (inactive); in assay [19] it was -0.63. Moreover, the composite z-score in [14] was -0.038 (inactive); in assay [20], -0.265.

`O=C1O[C@@H](c2ccccc2)[C@@H](c2ccccc2)N2[C@@H](c3ccc(O)cc3)[C@]3(C(=O)Nc4ccc(C#CC5=CCCCC5)cc43)[C@@H](C(=O)N3CCCCCCC3)[C@H]12`: the z-score in [1] is -0.361; in assay [2] it was 0.967; in assay [3], 0.606; in assay [4], 0.212; in [5], -1.72; in assay [6], 0.41. The z-score in assay [7] is 0.571 (inactive); in assay [8], -0.527; in [9] it was 0.135; in [10], -0.77 (inactive); in [11], -0.109; in [12], -1.2 (inactive). The z-score is 0.158 (inactive) in [13]; 1.22 (inactive) in assay [15]; -0.976 (inactive) in assay [16]; 0.326 (inactive) in assay [17]; -0.199 (inactive) in assay [18]; 0.177 in [19]. Also, the composite z-score in assay [14] is -1.81 (inactive); in assay [20] it was 0.691.

For `C=CCC(OC(C)=O)[C@@H]1[C@@H](N(Cc2cc3ccccc3o2)C(=O)Cc2ccc(OC)cc2)c2cc(OCCCO)ccc2N1C(=O)Cc1ccc2ccccc2c1` (stereo not given in full), the z-score in [1] was 0.583; in assay [2] it was 0.592; in assay [3], -0.118; in assay [4] it was 0.0786; in [5] it was -0.929; in [6] it was 2.27. Also, the z-score in [7] is -0.315 (inactive); in assay [8], 0.00245; in [9], -0.692; in assay [10] it was -1.16 (inactive); in assay [11] it was -1.22; in assay [12], -0.379 (inactive). Besides, the z-score in assay [13] is 0.499 (inactive); in assay [15] it was -0.17 (inactive); in assay [16], 0.101 (inactive); in assay [17] it was -0.529 (inactive); in assay [18], -0.94 (inactive); in [19], -0.216. For the same molecule, the composite z-score in assay [14] was 0.65 (inactive); in assay [20] it was 0.308.

As for `COCCCN1C(=O)[C@@]2(Cc3ccccc31)c1ccccc1C(=O)N(Cc1ccccc1OC)[C@H]2c1ccc(CO)cc1`, the z-score in assay [1] is -0.609; in assay [2], 1.12; in assay [3], -0.95; in assay [4], -0.492; in [5], -0.452; in assay [6], -0.499. Besides, the z-score is -0.722 (inactive) in assay [7]; 0.695 in [8]; -0.0862 in [9]; -0.458 (inactive) in assay [10]; -0.525 in assay [11]; -0.0955 (inactive) in assay [12]. Moreover, the z-score in assay [13] was -0.309 (inactive); in [15], 0.292 (inactive); in assay [16], -0.724 (inactive); in [17], 0.487 (inactive); in assay [18], -0.128 (inactive); in assay [19] it was -0.0935. Also, the composite z-score in [14] is -3.75 (inactive); in [20] it was -0.0622.

Turning to `COc1ccc(CCNC(=O)[C@@]2(Sc3ccc(C)cc3)CC(=O)N(C(C)C)[C@@H]2c2ccc(CO)cc2)cc1`, the z-score in assay [1] is 0.353; in assay [2], 0.356; in [3], -0.453; in assay [4], -0.169; in [5], 0.0991; in assay [6], -0.41. In addition, the z-score is 0.0372 (inactive) in assay [7]; 0.043 in assay [8]; 0.277 in [9]; -0.107 (inactive) in assay [10]; -0.335 in assay [11]; 0.748 (inactive) in assay [12]. Besides, the z-score in assay [13] is -0.416 (inactive); in [15] it was 0.745 (inactive); in assay [16], 1.06 (inactive); in assay [17], -0.252 (inactive); in assay [18], -0.602 (inactive); in assay [19], -0.218. Further, the composite z-score was 0.557 (inactive) in [14] and 0.0132 in assay [20].

As to `COc1cc2c(cc1O)C(c1ccc(CN3CCCC3)cc1)N(Cc1ccc([N+](=O)[O-])o1)CC2` (stereo not given), the z-score is -0.731 in assay [1]; 0.0389 in [2]; 0.0023 in [3]; 0.279 in [4]; -0.0679 in assay [5]; -2.18 in assay [6]. For the same molecule, the z-score was -2.19 (inactive) in assay [7]; 0.733 in assay [8]; -0.307 in assay [9]; -0.679 (inactive) in [10]; -0.274 in [11]; -0.547 (inactive) in assay [12]. Also, the z-score in assay [13] was -0.727 (inactive); in [15] it was 0.0898 (inactive); in assay [16] it was 0.0464 (inactive); in [17], -0.79 (inactive); in [18], -0.259 (inactive); in [19], -0.437. Besides, the composite z-score in assay [14] was -0.412 (inactive); in assay [20], 0.0537.

For the molecule `C[N+](C)(C)CCCCCCNC(=O)[C@@H]1C[C@@H]2C(=O)N[C@@H](Cc3ccccc3)C(=O)N2[C@@H]1c1ccc(O)cc1`, the z-score was -0.428 in assay [1]; -0.482 in [2]; 0.223 in assay [3]; 0.337 in assay [4]; -0.0064 in assay [5]; -1.12 in [6]. Also, the z-score in assay [7] is -0.055 (inactive); in assay [8], -0.862; in [9], -0.401; in [10], 0.47 (inactive); in assay [11] it was 1.17; in assay [12] it was -0.471 (inactive). The z-score in assay [13] was 0.224 (inactive); in assay [15], 0.615 (inactive); in assay [16], -0.0653 (inactive); in assay [17], 0.457 (inactive); in assay [18], 0.492 (inactive); in assay [19], 0.25. Further, the figures for the composite z-score in assay [14] and in assay [20] were -0.77 (inactive) and -0.0882, respectively.

For the molecule `COc1ccc(CC[C@H](O)c2cccc(OCC(=O)OC(C)(C)C)c2)cc1`, the z-score was -1.42 in assay [1]; 0.71 in assay [2]; -2.12 in assay [3]; -2.52 in [4]; -1.31 in assay [5]; -2.71 in [6]. Also, the z-score is 1.69 (inactive) in assay [7]; -0.84 in [8]; -0.835 in [9]; 0.41 (inactive) in assay [10]; 0.657 in assay [11]; -4.45 (inactive) in assay [12]. Moreover, the z-score was -0.25 (inactive) in [13]; 0.475 (inactive) in assay [15]; 0.69 (inactive) in [16]; 0.791 (inactive) in assay [17]; 0.573 (inactive) in assay [18]; -0.204 in [19]. The figures for the composite z-score in [14] and in [20] were -1.82 (inactive) and -0.121, respectively.

As for `CN(C)CCCC[C@@H]1NC(=O)[C@H]2C[C@@H](C(=O)NCc3ccc(F)cc3)[C@@H](c3ccc(O)cc3)N2C1=O`, the z-score in assay [1] is 0.334; in [2], 0.0359; in assay [3], -0.372; in assay [4] it was -0.0511; in assay [5], -0.23; in assay [6], 1.28. The z-score in assay [7] is -0.365 (inactive); in [8], -0.152; in [9] it was 0.195; in [10], 0.377 (inactive); in [11], 0.222; in assay [12], -0.549 (inactive). The z-score was 0.766 (inactive) in [13]; -0.832 (inactive) in assay [15]; -0.649 (inactive) in assay [16]; 0.11 (inactive) in assay [17]; 0.182 (inactive) in [18]; 0.382 in assay [19]. For the same molecule, the composite z-score was -1.54 (inactive) in assay [14] and 0.207 in assay [20].
